Drawing on PubChem BioAssay AID1159506 (National Center for Advancing Translational Sciences (NCATS), 2015), this text covers seed-corrected z-score for 85 sequences.

Over roughly 59,000 sequences, the read-out has its median near -0.00055; the lowest 2% begin near -2. Only a selection was taken, and the lowest values are over-represented in it overall.

A short description of the assay: Identification of proteins required for the processing of the EWS-FLI1 nascent transcript.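 Further: robust z of luciferase light less the median z of siRNAs with the same seed.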 The settings on record: TC32 Ewing sarcoma NR0B1-luc vs CMV-luc (EWS-FLI1 target promoter against control promoter), 48 h; screened at 20 nM (by protocol). The method in brief:
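Three siRNAs per gene, each in a separate well at 20 nM, were transfected into TC32 cells bearing either reporter construct. Luminescence was measured two days on, and per-gene comparison relied on seed-corrected Z values.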
Take AAAGGAAAGAUGACAGUAU against OR4N5: the seed-corrected z-score stood at 0.213.

Regarding UGCUAUAUCUAGAUGUUCC against RMDN2, the seed-corrected z-score is -0.178.

Consider UGAUUAUUAGGUACUACCC against RCN2, for which the seed-corrected z-score was -2.4. For the sequence UAUCUUGAUCUGCCUCUCC against HOXB6, the seed-corrected z-score was 0.291. The result for UCUGCGACAUUCCUCAUAG against XPO1 reads -0.546; that for UCUCAUCCAGGUACCAGCC against FTCD, -0.292; that for UCUCGAUUGAGGGUGGUUG against FLRT3, 0.383. UUCAGGGUAAGGUGGAUGG against UBD returned a seed-corrected z-score of 0.588. UUGCGCUCUAGUUCCAGGC against PRPH returned a seed-corrected z-score of -0.44. For UCUGUAGUCAGUUUGGUUG against LDB1, the seed-corrected z-score was -0.7. As for UCUGUAACAUGCGGAGUUC against M1AP, the seed-corrected z-score is -0.631. AUUGAGGUAGGAGCCGUCG against FGFRL1: the seed-corrected z-score was -2.32. The result for UCUCUGACAAGUGUGAAGC against DKK1 reads -0.0537; that for AUCGCAAUAAUUUCAUCUG against NOL8, -0.121; that for UUUCAUAGAAUCUAUCCAG against C20orf196, 0.184. Regarding ACAGAUAUUGUAAAUCUCC against TMEM14C, the seed-corrected z-score stood at 0.508. For the sequence AUGUGGACAACCUUCUUUG against RPS10P9, the seed-corrected z-score was -1.14. On to UUGGGAUAUAUUUAGCGGC against ITGB1BP2, for which the seed-corrected z-score is -2.58. To UUCUUAUUGAGUUUCAGCC against MSN belongs 0.564; to UUAUUUAUGUAGUUCAGGA against IZUMO4, -1.87; to UGAACGUCCCGUCUGAGUG against SCT, -0.424. In turn, UGACUUAUGAACAUCAAAG against KLHL31 displayed a seed-corrected z-score of -1.09. In the case of UUAGUGAUAUUCUUGACAG against PSMD5, the seed-corrected z-score was 0.816. With AGGUCUUCAAAUACCGUUG against LACTB2, the seed-corrected z-score is -2.32. On to UCCAUGACAAUGUCCACUC against VAT1, for which the seed-corrected z-score is -0.662. Turning to UCUCCUGUAACAGACUCUG against ERICH1, the seed-corrected z-score is 0.83. Consider UAUAACUUGUCGGAAACGC against NPIPB3, for which the seed-corrected z-score was 0.406. Regarding UCUCCAACCAAUUGCCUCC against LOC200726, the seed-corrected z-score was -0.147. As for UGAUGAUACACUGCAAGUC against IGSF3, the seed-corrected z-score is -2.96.

As for UCUUCAAUAAUGUGCAUCC against SEMA4G, the seed-corrected z-score is 0.069. With UAUAGGAGCUCUAGGAUCU against CSTF2T, the seed-corrected z-score is -0.439. Sequence UGUGAUGUUAGCAAUCUUC against TAS2R41 gave a seed-corrected z-score of -0.517. In turn, UAUCCAGUACGUGAGGCCC against LRP5L registered a seed-corrected z-score of -1.82.

For the sequence UUCUUUUUGUCCAAACUCU against SLC25A25, the seed-corrected z-score was -0.247. The result for UUAUUUCUCAGCUCGUUGG against STX6 reads -2.43; that for UUCUAAUCUAGUGAUUAGC against LDB2, 0.172. The result for UACAGAGAAAGGUAGCGGU against GPR3 reads -2.23; that for UCCUGGAUACGCAACUUGA against C2orf68, -0.63; that for UAUAUCCACAGUGCGGAUC against RAB13, 0.253.

In the case of UGAAGGGAUAGUUUCUCUG against FZD10-AS1, the seed-corrected z-score came out at -0.829. Turning to UAGGCAUCGAUGUGGAAGC against TELO2, the seed-corrected z-score came to 2.04.

Regarding AUAGUAAAUAAACACUGCC against RHBDL2, the seed-corrected z-score was -2.55. To UGUUAGCUCAGUCACGUAG against GBP7 belongs 0.141; to AGUGUGACAAGAACGUGCC against MYL6P5, -0.946; to UGCAUUUGAAGACUCACUC against HMG20A, 0.87. For UGUUCUUGUAUUUCGCUUG against ZBED9, the seed-corrected z-score was -0.528. On to UGGGAUCUCAGCUGUAUCC against XAGE1E, for which the seed-corrected z-score was -2.37. For UUGGUGACUGUGCGCAUCC against TACR2, the seed-corrected z-score was -0.41. As for AAAUGAACAGGUUUGGAAC against GRPR, the seed-corrected z-score was 0.695. As for AGCUUUAUUCAGUCAGUGC against GPBAR1, the seed-corrected z-score is -0.579. For AAUGGUAGUAGCGGAAUCG against SLC12A6, the seed-corrected z-score came out at -1.16. Sequence UUCAUGUGAACUUACAGUU against UQCRHL returned a seed-corrected z-score of 0.0588. UCAAUUGAUUCCUCAAUUC against MCM6: the seed-corrected z-score is 0.575. As to AAAGUUGCGGAAGCUGAUG against LRP3, the seed-corrected z-score is -2.42. With UCGGAGAUCAGGCUAGUGG against TMEM82, the seed-corrected z-score is -2.03. The sequence UCAAUUCAGACUGUAAUGC against PTPDC1 gave a seed-corrected z-score of -0.0227. UAAUAUCCGGUAAGAAUCC against DDB2: the seed-corrected z-score is -0.365.

For the sequence UCCAGUACCUUUUCCUUGG against LOC199882, the seed-corrected z-score is 0.35. As to UUCGAAGCAUCUUUUGGGC against RPL7P9, the seed-corrected z-score was -2.28. With AAAGCUAUUAUCAUGUAGG against SLC35B3, the seed-corrected z-score was 0.789.

Consider UUUGUUCAAGGUUAAUCCC against LRRC27, for which the seed-corrected z-score was 0.333. For the sequence AAGAUGUCUGUGGUCAUGG against PLCB2, the seed-corrected z-score is 1.04. The result for AGUACUACAAACCAAAUCC against FAM35A reads -0.242; that for UGGGAUACCCUCCUUGUCU against UBA52, -2.1. As to UAAUGUAACUACUUCCAUC against TM2D1, the seed-corrected z-score stood at -0.144.

Take UUUUCGGUAACUCUGCGUG against SPEN: the seed-corrected z-score was determined as -0.638.

Take UUCCAUGUAACCGUCGUUC against SHE: the seed-corrected z-score was -0.285. As to UCCCGGAAAGCCUUCAUGG against INF2, the seed-corrected z-score was -0.589. On to UGACGUGACAAGCUGAAUG against ALYREF, for which the seed-corrected z-score is -0.554. The result for UUCUAGCUCACUGAAGUCC against PYGL reads -0.371.

Take AUCGCGAACACUAACGUAC against SUB1: the seed-corrected z-score was -0.141. To AGAGUGUCAAGCAGCAUGG against EEF1A1P33 belongs -2.33; to UCCGGAACAUAUGUUGUCG against TNFRSF11B, -0.942; to UUCUGAACCUUCGCAGUGC against PPP1R3B, 0.0534.

For UAUAGGUAAGGAUUUCUGC against KRTAP9-2, the seed-corrected z-score worked out at -0.397.

For the sequence UUCUGGUUCACCGUCUUCC against SLC13A2, the seed-corrected z-score is -1.96. For AAAGGGACGCUCAACCACC against HIST1H4K, the seed-corrected z-score was -1.31. As for AUGGAUCCAAUUUGAGUUU against NR2F2-AS1, the seed-corrected z-score was 1.74. For UCCUUUAACGGGAUCUUGU against PI3, the seed-corrected z-score is 0.267. The result for AAUAGAUUCAACAAGGGUG against BCL10 reads 1.13; that for UUAGUAUUUGGUAUUCAGA against FCGR1A, -0.211. UUGGGCACAUGCUCUAAGG against SUN2: the seed-corrected z-score was 1.57.

Take UUCUUUAUCCUUAGUCCUC against NFATC2IP: the seed-corrected z-score was -3.11. The result for UAUCUAGCAGCUCUCCCAG against AMHR2 reads 0.151; that for UGUUGUCAAAGAGUGAUUC against SLC2A13, -2.46.
